Test results published in PubChem BioAssay AID1159580 (chemical genetic matrix, 2015).
Several values for one entry are separate records, joined by “and”; a condition that tells them apart may be missing. Equal entries are not always repeated. About 2,000 (36%) of roughly 5,500 compounds were called active. Not shown: some 18% with an inconclusive outcome. Cut-off read from the data, not from the text of the source: active = normalized growth mostly below about 0.91 (no sharp cut-off); inconclusive = no clear call, values can overlap the other calls; inactive = mostly above about 0.92. The list shows a part of the results.

Assay: chemical genetic growth profiling, strain panel (AID 1159580);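 note: tested at 20 µM; growth read once vehicle control cultures reached saturation at 30 °C; 1 = growth at the plate median or of vehicle wells; lower values mean less growth of the strain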
Details: S. cerevisiae deletion strains, growth OD

Measured: normalized growth

COc1cccc(O)c1O
inactive: locus YBR021W, strain FUR4, hits give low values 1.02 | locus YBR229C, strain ROT2, hits give low values 1.04 | locus YCL029C, strain bik1, hits give low values 1 | locus YDL035C, strain GPR1, hits give low values 1.03 | locus YDL074C, strain BRE1, hits give low values 1.01 | locus YDL101C, strain DUN1, hits give low values 1.01 | locus YDL134C, strain PPH21, hits give low values 1.08 | locus YDL185W, strain tfp1, hits give low values 1.01 | locus YDL192W, strain arf1, hits give low values 1 | locus YDR101C, strain arx1, hits give low values 1.01 | locus YDR150W, strain NUM1, hits give low values 1.04 | locus YDR162C, strain NBP2, hits give low values 1.07 | locus YDR318W, strain mcm21, hits give low values 1 | locus YDR388W, hits give low values 1.01 | locus YDR502C, strain sam2, hits give low values 1.01 | locus YEL061C, strain CIN8, hits give low values 1.02 | locus YER110C, hits give low values 0.996 | locus YER155C, strain BEM2, hits give low values 1.04 | locus YER167W, strain BCK2, hits give low values 1.05 | locus YGL078C, strain dbp3, hits give low values 1.01 | locus YGL086W, strain mad1, hits give low values 0.999 | locus YGL248W, strain PDE1, hits give low values 1.03 | locus YGR078C, strain PAC10, hits give low values 1.05 | locus YGR135W, strain pre9, hits give low values 0.976 | locus YGR252W, strain gcn5, hits give low values 0.936 | locus YHR030C, strain SLT2, hits give low values 1.03 and 0.988 | locus YHR079C, strain IRE1 (second series), hits give low values 1.02 | locus YHR079C, strain IRE1, hits give low values 0.999 | locus YHR094C, strain hxt1, hits give low values 1 | locus YHR129C, strain ARP1, hits give low values 1.02 | locus YHR200W, strain rpn10, hits give low values 1 | locus YIL066C, strain RNR3, hits give low values 1.06 | locus YIL073C, strain SPO22, hits give low values 1.03 | locus YIL125W, strain kgd1, hits give low values 1 | locus YIR030C, strain dcg1, hits give low values 1.04 | locus YJL095W, strain BCK1, hits give low values 1.02 and 0.997 | locus YJL134W, strain LCB3, hits give low values 1.03 | locus YJL168C, strain set2, hits give low values 1 | locus YJL187C, strain SWE1 (second series), hits give low values 0.976 | locus YJR043C, strain POL32, hits give low values 1.04 | locus YJR066W, strain TOR1, hits give low values 0.925 | locus YKL009W, strain mrt4, hits give low values 1.01 | locus YKL068W, hits give low values 1.01 | locus YKL085W, strain MDH1 (second series), hits give low values 1.02 | locus YKL085W, strain MDH1, hits give low values 1.02 | locus YKR001C, strain vps1, hits give low values 1.02 | locus YLR039C, strain RIC1, hits give low values 1.17 | locus YLR058C, strain SHM2, hits give low values 0.995 | locus YLR102C, strain apc9, hits give low values 0.995 | locus YLR113W, strain HOG1, hits give low values 0.989 | locus YLR262C, strain YPT6, hits give low values 1.15 | locus YLR268W, strain sec22, hits give low values 0.989 | locus YLR330W, strain CHS5, hits give low values 1.03 | locus YLR342W, strain FKS1 (second series), hits give low values 1.01 | locus YLR371W, strain rom2, hits give low values 1 | locus YLR418C, strain cdc73, hits give low values 1.01 | locus YML016C, strain PPZ1, hits give low values 1.03 | locus YML032C, strain rad52, hits give low values 1.01 | locus YML124C, strain tub3, hits give low values 1.01 | locus YMR078C, strain ctf18, hits give low values 0.99 | locus YMR223W, strain ubp8, hits give low values 0.997 | locus YMR307W, strain GAS1, hits give low values 1.09 | locus YNL067W, strain RPL9B, hits give low values 1.05 | locus YNL183C, strain NPR1, hits give low values 0.926 | locus YNL233W, strain BNI4, hits give low values 1.05 | locus YNL250W, strain rad50, hits give low values 0.996 | locus YNL271C, strain bni1, hits give low values 0.994 | locus YNL298W, strain CLA4, hits give low values 0.99 | locus YNL307C, strain MCK1, hits give low values 1.01 | locus YNR052C, strain pop2, hits give low values 1.01 | locus YOL006C, strain TOP1, hits give low values 1.27 | locus YOL012C, strain htz1 0.899 | locus YOL147C, strain pex11, hits give low values 1 | locus YOR061W, strain CKA2, hits give low values 1.02 | locus YOR069W, strain VPS5, hits give low values 1.02 | locus YOR136W, strain idh2, hits give low values 0.994 | locus YOR144C, strain elg1, hits give low values 1.01 | locus YOR184W, strain ser1, hits give low values 1.02 | locus YOR231W, strain MKK1, hits give low values 1.01 | locus YOR316C, strain cot1, hits give low values 0.995 | locus YPL256C, strain CLN2, hits give low values 0.994 | locus YPR119W, strain clb2, hits give low values 1.02 | locus YPR141C, strain kar3, hits give low values 1.01 | locus YPR163C, strain tif3, hits give low values 0.978 | locus YPR167C, strain met16, hits give low values 1.02 | strain wtn01, hits give low values 0.997
